In PubChem BioAssay:
Potency and affinity values are given separately. Unmarked numbers belong to inactive results.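 The calls were made as follows, unless noted: active = every replicate test run called active, with the signal dropping as expected and potency within twice the top valid dose; inconclusive = test runs disagree, or a flat partial drop or poor fit; inactive = every test run inactive, or effect opposite to expected.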

Experiment: inhibitors of PAX8-driven TPO luciferase reporter, dose response, RMG-I cells, cherry-pick (AID 687027)
Conditions: RMG-I TPO-Luc reporter, SteadyGlo luminescence, 24 h; series mostly up to 35 µM; activity change, negative = inhibition: at the top concentration

Row | SMILES | activity change, negative = inhibition
1 | O=C(NCC1CCCO1)C(=O)NCC(c1ccco1)N1CCN(c2ccccc2)CC1 (stereo not drawn) | -27.6%
2 | COc1ccc(C)cc1NC(=O)C1CCCN(S(=O)(=O)c2cccc3nonc23)C1 (stereo not drawn) | -14%
3 | CCCCC(=O)N1CCN(c2ccc(OC)cc2[N+](=O)[O-])CC1 | -19.4%
4 | COc1ccc(NC(=O)c2nn(C34CC5CC(CC(C5)C3)C4)cc2[N+](=O)[O-])cc1 | -7.83%
5 | Cc1ccc(/C=N/NC(=O)c2ccccn2)o1 | 80.8% [at 8 µM]
6 | O=C(CSc1cccc[n+]1[O-])Nc1cc(S(=O)(=O)N2CCOCC2)ccc1N1CCOCC1 | -3.85%
7 | Fc1ccc(CSc2ccc(-c3ccco3)nn2)cc1 | 147%
8 | COC1OC(COCc2ccccc2)C2OC(C)(C)OC2C1O (stereo not drawn) | -16.7%
9 | COc1ccccc1NC1=Nc2cccc3cccc1c23 | 7%
10 | O=[N+]([O-])c1ccc2nc(SCc3cn4ccccc4n3)[nH]c2c1 | 43.6%
11 | CCOC(=O)C1(Cc2ccc(OC)cc2)CCN(C(=O)CN2CCCCC2=O)CC1 | 25.1%
12 | CC(=O)Nc1ccc(C(=O)CSc2cc(C)c3cccc(C)c3n2)cc1 | 17.7% [at 16 µM]
13 | Cc1cccc(C(=O)Oc2ccc(/C=N/NC(=O)c3ccccc3O)cc2)c1 | 82.9% [at 16 µM]
14 | CC1CCN(CCOc2ccc(OCc3ccccc3)cc2)CC1 | 61.3%
15 | CCN(C(=O)COC(=O)c1ccc(S(=O)(=O)N2CCCc3ccccc32)cc1)C1CCS(=O)(=O)C1 (stereo not drawn) | -27.7%
16 | Cc1cnc(NC(=O)CSc2nnc(C)n2N)s1 | -0.284%
17 | O=C(/C=C/c1c(Cl)nc2ccccn12)Nc1ccc(F)cc1 | 3.51%
18 | Cc1cccc(OCc2nc(-c3cccnc3)no2)c1 | 112% [at 16 µM]
19 | O=C(Cc1cccs1)N/N=C/C=C/c1ccccc1 | 37%
20 | O=C(NC1CCCCCC1)C1c2ccccc2C(=O)N1Cc1cccs1 (stereo not drawn) | 11.4%

Row | SMILES | activity change, negative = inhibition
21 | CN1CCN(C(=S)Nc2ccc(Cl)c(Cl)c2)CC1 | -25.3%
22 | COc1ccc(-c2cn(CC[C@@H]3CC[C@H](NC(=O)Cc4ccccn4)[C@@H](CO)O3)nn2)cc1 | 12.4%
23 | O=[N+]([O-])c1cccc(-c2nnc(-c3ccc4c(c3)OCO4)o2)c1 | 239%
24 | Cc1nn(CCO)c2nc(-c3cccs3)cc(C(F)(F)F)c12 | -10.1%
25 | O=C(/C=C/c1ccco1)Nc1nc(-c2ccccc2)cs1 | 99.9% [at 8 µM]
26 | O=C(Nc1ccccc1)N1CCCCN2[C@@H](CO)[C@@H](c3ccc(C#Cc4ccccc4)cc3)[C@@H]2C1 | -31.1% [at 16 µM]
27 | COc1ccc(C2CC(c3ccc(Br)cc3)=NN2C(=S)Nc2ccccc2)cc1 (stereo not drawn) | 57% [at 16 µM]
28 | COc1ccc(NC(=O)C[C@H]2C(=O)N(c3ccc(OC)cc3)C[C@@H]2C)cc1 | -17.4%
29 | Cc1cc(=O)oc2ccc(OC(=O)CN3C(=O)c4cccc([N+](=O)[O-])c4C3=O)cc12 | 29.1%
30 | O=C(O)CC(NC(=O)C1c2ccccc2Oc2ccccc21)c1ccc(OC2CCCC2)cc1 (stereo not drawn) | -7.28%
31 | Nc1ncn([C@H]2C[C@H](O)[C@@H](CO)O2)c(=O)n1 | 85.7%
32 | COc1ccc2oc(C)c(C(=O)c3ccc([N+](=O)[O-])cc3)c2c1 | 22.7%
33 | O=C(CCN1C(=O)/C(=C/c2ccccc2Cl)SC1=S)Nc1ccccc1C(=O)O | -21%
34 | CCCCC1Cc2[nH]c(=S)[nH]c(=O)c2C(c2ccc(F)cc2)O1 (stereo not drawn) | -17.5%
35 | O=C(CSc1nc2ccccc2s1)NCCOc1ccccc1 | 43.7%
36 | O=C(Cc1nnc(NC(=O)c2ccccc2)s1)N/N=C/c1ccco1 | -7.05%
37 | COc1ccc(O)c(C(c2c(C)[nH][nH]c2=O)c2c(C)[nH][nH]c2=O)c1 | -21.1%
38 | O=C1c2cccc3c(O)ccc(c23)C(=O)N1c1ccc(Cl)cc1 | -15.1%
39 | COc1ccc(-n2nc([N+](=O)[O-])c(=NCc3cccnc3)n2O)cc1 | 34.9%

Experiment: cytotoxicity in PAX8-dependent RMG-1 cells, dose response, cell-based, cherry-pick (AID 687029;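 active = signal drop whose fitted half-maximal concentration is at most twice the top valid dose, in every test run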;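 also: cells exposed to compound for 96 hours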)
Conditions: RMG-1 viability, CellTiterGlo ATP luminescence, 96 h; series mostly up to 35 µM; activity change, negative = inhibition: at the top concentration

Row | SMILES | activity change, negative = inhibition
40 | O=C(NCC1CCCO1)C(=O)NCC(c1ccco1)N1CCN(c2ccccc2)CC1 (stereo not drawn) | 11.6%
41 | COc1ccc(C)cc1NC(=O)C1CCCN(S(=O)(=O)c2cccc3nonc23)C1 (stereo not drawn) | 10.4%
42 | CCCCC(=O)N1CCN(c2ccc(OC)cc2[N+](=O)[O-])CC1 | 32.5%
43 | COc1ccc(NC(=O)c2nn(C34CC5CC(CC(C5)C3)C4)cc2[N+](=O)[O-])cc1 | 33.6%
44 | Cc1ccc(/C=N/NC(=O)c2ccccn2)o1 | 27%
45 | O=C(CSc1cccc[n+]1[O-])Nc1cc(S(=O)(=O)N2CCOCC2)ccc1N1CCOCC1 | 32.2%
46 | Fc1ccc(CSc2ccc(-c3ccco3)nn2)cc1 | 11.8%
47 | COC1OC(COCc2ccccc2)C2OC(C)(C)OC2C1O (stereo not drawn) | 18%
48 | COc1ccccc1NC1=Nc2cccc3cccc1c23 | 8.37%
49 | O=[N+]([O-])c1ccc2nc(SCc3cn4ccccc4n3)[nH]c2c1 | 20.6%
50 | CCOC(=O)C1(Cc2ccc(OC)cc2)CCN(C(=O)CN2CCCCC2=O)CC1 | 15.4%
51 | CC(=O)Nc1ccc(C(=O)CSc2cc(C)c3cccc(C)c3n2)cc1 | 21.7%
52 | Cc1cccc(C(=O)Oc2ccc(/C=N/NC(=O)c3ccccc3O)cc2)c1 | -1.74%
53 | CC1CCN(CCOc2ccc(OCc3ccccc3)cc2)CC1 | 28%
54 | CCN(C(=O)COC(=O)c1ccc(S(=O)(=O)N2CCCc3ccccc32)cc1)C1CCS(=O)(=O)C1 (stereo not drawn) | 15.5%
55 | Cc1cnc(NC(=O)CSc2nnc(C)n2N)s1 | -103%
56 | O=C(/C=C/c1c(Cl)nc2ccccn12)Nc1ccc(F)cc1 | 11%
57 | Cc1cccc(OCc2nc(-c3cccnc3)no2)c1 | 25.5%
58 | O=C(Cc1cccs1)N/N=C/C=C/c1ccccc1 | 7.41%
59 | O=C(NC1CCCCCC1)C1c2ccccc2C(=O)N1Cc1cccs1 (stereo not drawn) | 21.6%

Row | SMILES | activity change, negative = inhibition
60 | CN1CCN(C(=S)Nc2ccc(Cl)c(Cl)c2)CC1 | 58.2%
61 | COc1ccc(-c2cn(CC[C@@H]3CC[C@H](NC(=O)Cc4ccccn4)[C@@H](CO)O3)nn2)cc1 | 2.48%
62 | O=[N+]([O-])c1cccc(-c2nnc(-c3ccc4c(c3)OCO4)o2)c1 | 23.3%
63 | Cc1nn(CCO)c2nc(-c3cccs3)cc(C(F)(F)F)c12 | 3.74%
64 | O=C(/C=C/c1ccco1)Nc1nc(-c2ccccc2)cs1 | 37.1%
65 | O=C(Nc1ccccc1)N1CCCCN2[C@@H](CO)[C@@H](c3ccc(C#Cc4ccccc4)cc3)[C@@H]2C1 | -48.4% [at 30 µM]
66 | COc1ccc(C2CC(c3ccc(Br)cc3)=NN2C(=S)Nc2ccccc2)cc1 (stereo not drawn) | 17%
67 | COc1ccc(NC(=O)C[C@H]2C(=O)N(c3ccc(OC)cc3)C[C@@H]2C)cc1 | -16.3%
68 | Cc1cc(=O)oc2ccc(OC(=O)CN3C(=O)c4cccc([N+](=O)[O-])c4C3=O)cc12 | 56.8%
69 | O=C(O)CC(NC(=O)C1c2ccccc2Oc2ccccc21)c1ccc(OC2CCCC2)cc1 (stereo not drawn) | 26.2%
70 | Nc1ncn([C@H]2C[C@H](O)[C@@H](CO)O2)c(=O)n1 | 11.7%
71 | COc1ccc2oc(C)c(C(=O)c3ccc([N+](=O)[O-])cc3)c2c1 | 14.8%
72 | O=C(CCN1C(=O)/C(=C/c2ccccc2Cl)SC1=S)Nc1ccccc1C(=O)O | 23.1%
73 | CCCCC1Cc2[nH]c(=S)[nH]c(=O)c2C(c2ccc(F)cc2)O1 (stereo not drawn) | -140%
74 | O=C(CSc1nc2ccccc2s1)NCCOc1ccccc1 | 12.5%
75 | O=C(Cc1nnc(NC(=O)c2ccccc2)s1)N/N=C/c1ccco1 | -150%
76 | COc1ccc(O)c(C(c2c(C)[nH][nH]c2=O)c2c(C)[nH][nH]c2=O)c1 | 39.9%
77 | O=C1c2cccc3c(O)ccc(c23)C(=O)N1c1ccc(Cl)cc1 | 14%
78 | COc1ccc(-n2nc([N+](=O)[O-])c(=NCc3cccnc3)n2O)cc1 | -2.62%
